Results on 18 molecules are retold here after PubChem BioAssay.

Assay [1] is described as follows: S. cerevisiae growth inhibition in permissive medium (OD615), pilot counter-assay for S. cerevisiae lifespan shortening project, permissive growth control (AID 705;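 active = growth inhibition above 25% in both replicates, a cutoff set 3 SD above the mean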). The note with it: OD615, 24 h, at 10 µM, stronger effect = higher value.
A short description of assay [2]: S. cerevisiae growth inhibition in restrictive medium, OD615, pilot screen, restrictive growth control, yeast lifespan reduction project (AID 706;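 active = growth inhibition above a set limit, 3 SD over mean compound inhibition, in both replicates, cut at about 43% in these data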;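 note: modified DeaD lifespan yeast strain shifted to restrictive glucose medium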). The note with it: OD615, 48 h, at 10 µM, stronger effect = higher value.
Assay [3] is described as follows: doxorubicin toxicity protection in MRP-1 cells – H69AR cells, CellTiter-Glo, duplicate, MRP-1 activator project, pilot screen (AID 807;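 active = viability increase at or above a cutoff of the median across tested compounds plus 3 SD, cut at about 8.5% in these data, passing the limit was not always enough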;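 note: compound pretreatment 18-22 h then 72 h combined with doxorubicin; 0% = doxorubicin alone and 100% = vehicle without doxorubicin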). The following applies: H69AR viability with doxorubicin, CellTiter-Glo luminescence; at 10 µM; stronger effect = higher value.
The nature of assay [4]: viability of HCT116 without oncogenic beta-catenin – human colon tumor cells, pilot screen (AID 823;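 active = cell viability at or below a set limit in both duplicate runs, the limit being the all-compound median minus 4 SD, cut at about 23% in these data, passing the limit was not always enough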;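 note: 0% = wells killed by 20 µM Hyamine and 100% = untreated DMSO cell wells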). The following applies: HCT116 beta-catenin knockout viability, CellTiter-Glo, 60 h; at 10 µM; stronger effect = lower value.
The nature of assay [5]: RAM signaling pathway blockade in yeast – S. cerevisiae, Pdr1DBD-CYC8 efflux-inhibited sensitized strain, primary screen (AID 1298).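 Note: 0% = DMSO untreated cells without growth and 100% = 10 µM 1-NA-PP1 full growth; higher means more yeast growth rescued from 5-FOA killing.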 The note with it: S. cerevisiae cbk1-as DSE1-URA3 strain, 5-FOA growth OD615, 2 d; at 50 µM; stronger effect = higher value.
The nature of assay [6]: HUVEC growth inhibition – cell-based, human, primary screen (AID 575;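 active = viability at or below 30% in both replicate assays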;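 note: 100% = median of untreated cell wells with 0.1% DMSO on each plate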). The note with it: HUVEC proliferation, CellTiter-Glo luminescence, 72 h; at 10 µM; stronger effect = lower value.
A short description of assay [7]: H69AR cell proliferation blockers – human, duplicate replicates, primary screen (AID 580;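 active = viability at or under a set limit in both replicates, limit being median viability minus 3 SD, cut at about 48% in these data, passing the limit was not always enough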;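 note: 100% = mean luminescence of untreated wells and 0% = no signal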). The note with it: H69AR lung tumor cells viability, ATP luminescence, 72 h; at 10 µM; stronger effect = lower value.
The nature of assay [8]: MRP1 drug-resistance reversers in H69AR cells – cell-based, doxorubicin co-treatment, pilot screen (AID 601;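 active = viability loss from added drug above about 55%, and viability with drug at most 40%, in both replicates, limit read from the data, passing the limit was not always enough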). The following applies: CellTiter-Glo, 72 h, at 10 µM; for differential viability (reversal): stronger effect = higher value.
The nature of assay [9]: yeast transport mutant growth inhibition pilot in 384-well plates, post-Golgi transport modulator project (AID 636; in the data active = inhibition above about 31%). The following applies: absorbance 615 nm, about 18 h, stronger effect = higher value.
Assay [10] is described as follows: growth suppression of yeast trafficking mutant, preliminary HTS, modulators of trafficking downstream of Golgi apparatus project, 1536-format plate, OD 615 nm (AID 637; in the data active = inhibition above about 30%). The note with it: yeast transport mutant growth, absorbance 615 nm, 18 h; stronger effect = higher value.
Assay [11] can be described thus: RAM pathway blockade in budding yeast – dse1pr::URA3 reporter, 5-FOA selection, pilot screen (AID 869;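 active = inhibition over a set limit, the all-compound mean plus 3 SD, in both replicate runs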;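 note: 0% = DMSO wells with no growth and 100% = 10 µM 1-NA-PP1 with full growth; RAM network block rescues cells from 5-FOA so hits raise OD615 growth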). The note with it: S. cerevisiae dse1pr::URA3 5-FOA growth, OD615, 2 d; at 10 µM; stronger effect = higher value; strain carries analog-sensitive mutant Cbk1 kinase.
The nature of assay [12]: viability of PTEN-null HCT116 cells – cell-based, HCT116 clonal line, CellTiter-Glo, pilot screen (AID 824;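 active = viability at or below 27.92% in each of two runs, the all-compound median minus 4 SD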;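 note: 0% = 20 µM Hyamine control and 100% = vehicle cell control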). The note with it: HCT116 PTEN-deleted viability, 60 h, at 10 µM, stronger effect = lower value. (In general: ATP-based viability assays read luminescence as a measure of living cells.)
Setting [13] is: H69AR cells + 2 uM doxorubicin, measured here: viability with 2 uM doxorubicin, stronger effect = lower value.
[14] abbreviates: H69AR cells, compound alone cytotoxicity.

Records with an inconclusive call do not appear. Calls of active or inactive are those of the source.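 Rule for the calls, unless noted: active = RAM network inhibition above 8.4% in each of two replicates, 3 SD over the compound average; inconclusive = above 8.4% inhibition in only one replicate; inactive = 8.4% inhibition or less in each replicate.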

On to `CC1(C)Cc2c(c(=S)nc(-c3ccccc3)n2CCCN2CCOCC2)CO1`, for which the growth inhibition in [1] is -12.8% (inactive); in assay [2], 6.05% (inactive). In assay [3], the viability increase was -3.1% (inactive). Moreover, the viability (usually a read-out of living cells in per cent, often relative to untreated cells) in assay [4] was 97.2% (inactive). In assay [5], the RAM network inhibition was 2.19% (inactive).
For `COC(=O)c1nc2n(n1)C(c1ccc(OC)c(OC)c1)C(C(=O)OC1CCCCC1)=C(C)N2` (configuration not stated), the viability in assay [6] is 88.9% (inactive); in assay [7], 83.3% (inactive); in [8] (setting [13]), 98%; in [8] (setting [14]), 83.3%; in assay [4] it was 97.5% (inactive). Further, the differential viability (reversal) in assay [8] (H69AR cells + 2 uM doxorubicin) was -14.8% (inactive). Further, the inhibition (in general, the change of the read-out against control, counted positive when it falls) was -6.49% (inactive) in assay [9], -4% (inactive) in assay [10] and 2.87% (inactive) in [11]. Also, the growth inhibition is -0.32% (inactive) in assay [1] and -3.14% (inactive) in assay [2]. Besides, the viability increase in assay [3] is -5.23% (inactive). For the same molecule, the RAM network inhibition in assay [5] was 6.75% (inactive).
For the molecule `Cc1ccc2oc(-c3ccc(NC(=O)CC(C)C)cc3)nc2c1`, the results for the growth inhibition in [1] and in assay [2] were -9.28% (inactive) and -6.46% (inactive), respectively. The viability increase in assay [3] is -0.39% (inactive). In addition, the viability is 102% (inactive) in assay [4] and 92.6% (inactive) in assay [12]. In addition, the RAM network inhibition in assay [5] is 7.81% (inactive).
`CCCCOc1ccccc1NC(=O)CC1Nc2ccccc2NC1=O` (configuration not stated): the growth inhibition in [1] was 6.14% (inactive); in assay [2], 0.91% (inactive). Besides, in assay [3], the viability increase was -6.18% (inactive). The RAM network inhibition in assay [5] was 7.51% (inactive).
With `Cc1ccc(NC(=O)CSc2nnc(Cn3c(=O)sc4ccccc43)n2C)cc1`, the growth inhibition in [1] is -5.8% (inactive); in [2], -12.1% (inactive). Also, the viability increase in assay [3] was -1.58% (inactive). Also, the viability in assay [4] was 93.6% (inactive); in assay [12] it was 96.4% (inactive). Besides, the RAM network inhibition in assay [5] was 8.73% (inactive).
For the molecule `N#CC(=C1SC=CS1)c1nc(-c2ccccc2)cs1`, the figures for the growth inhibition in [1] and in [2] were 5.05% (inactive) and -6.89% (inactive), respectively. Moreover, the viability increase in assay [3] is -3.21% (inactive). In [4], the viability was 84.4% (inactive). For the same molecule, the RAM network inhibition in [5] is 9.12% (inactive).
Consider `Cc1ccc(C)c(N2CCN(CCCNC(=O)Cn3cc4c(n3)CCCCC4)CC2)c1`, for which the viability in [6] is 2.8% (active); in assay [8] (setting [13]), 68.4%; in assay [8] (setting [14]) it was 37.1%; in [12], 19.6% (active). In addition, the differential viability (reversal) in assay [8] (H69AR cells + 2 uM doxorubicin) was -31.3% (inactive). For the same molecule, the results for the inhibition in assay [9], in assay [10] and in [11] were -2.69% (inactive), 4% (inactive) and 0.495% (inactive), respectively. Moreover, the growth inhibition in assay [1] is -6.4% (inactive); in [2], -0.285% (inactive). In addition, in [3], the viability increase was -7.67% (inactive). Further, the RAM network inhibition in assay [5] is 4.06% (inactive).
`O=C(Nc1nc2c(s1)CCCC2)c1cccnc1`: the growth inhibition in [1] is -5.66% (inactive); in [2] it was -5.07% (inactive). Further, the viability increase in assay [3] is 0.28% (inactive). Further, the viability was 100% (inactive) in [4] and 92.2% (inactive) in assay [12]. In addition, in assay [5], the RAM network inhibition is 1.3% (inactive).
For `O=C(CSc1nc2ccccc2o1)NCc1ccc2c(c1)OCO2`, the growth inhibition in assay [1] was -8.6% (inactive); in assay [2], -2.3% (inactive). The viability increase in assay [3] was 4.28% (inactive). Further, the viability in assay [4] is 94.8% (inactive); in assay [12], 83.9% (inactive). Moreover, the RAM network inhibition in assay [5] is 2.68% (inactive).
As for `O=C(c1cccs1)N(C(=O)c1cccs1)c1ccccn1`, the growth inhibition is -5.4% (inactive) in [1] and -6.32% (inactive) in [2]. In addition, the viability increase in assay [3] is -1.11% (inactive). Besides, the viability in assay [4] is 96.8% (inactive); in [12], 102% (inactive). Also, the RAM network inhibition in assay [5] is 4.17% (inactive).
Consider `CN1C(=O)CSc2ccc(C(=O)O)cc21`, for which the growth inhibition in assay [1] is 0.925% (inactive); in assay [2] it was -1.22% (inactive). In addition, the viability increase in assay [3] is -0.35% (inactive). Moreover, the viability in assay [4] and in assay [12] was 100% (inactive) throughout. The RAM network inhibition in [5] is -0.62% (inactive).
As to `O=C(Cn1c(=O)oc2cc(S(=O)(=O)N3CCCC3)ccc21)NC1CCCc2ccccc21` (configuration not stated), the growth inhibition in assay [1] was -5.83% (inactive); in [2], -9.71% (inactive). For the same molecule, in assay [3], the viability increase was -0.88% (inactive). For the same molecule, the figures for the viability in assay [4] and in [12] were 97% (inactive) and 79.4% (inactive), respectively. Besides, the RAM network inhibition in [5] is 10.3% (inactive).
With `CN1C(=O)c2cccc(NC(=O)CCc3ccccc3)c2C1=O`, the growth inhibition in [1] was -6.67% (inactive); in [2] it was 1.67% (inactive). Moreover, the viability increase in assay [3] was 0.13% (inactive). Also, the viability in assay [4] was 99% (inactive); in assay [12] it was 93% (inactive). Also, the RAM network inhibition in assay [5] is 1.84% (inactive).
As for `CC(=O)NCc1cn2c(C)csc2n1`, the figures for the growth inhibition in assay [1] and in [2] were -16.9% (inactive) and -3.26% (inactive), respectively. Also, the viability increase in assay [3] was -3.88% (inactive). The viability in [4] was 98.1% (inactive); in assay [12] it was 90% (inactive). Besides, in assay [5], the RAM network inhibition is 3.01% (inactive).
For `O=C(Nc1nc(-c2nc3ccccc3s2)cs1)C1COc2ccccc2O1` (configuration not stated), the growth inhibition was 2.93% (inactive) in assay [1] and -0.5% (inactive) in assay [2]. Further, in assay [3], the viability increase is -2.5% (inactive). For the same molecule, the viability was 96.8% (inactive) in [4] and 91.3% (inactive) in assay [12]. For the same molecule, in assay [5], the RAM network inhibition is 2.13% (inactive).
On to `O=C(CSc1nc2c([nH]c3ccccc32)c(=O)n1-c1ccccc1)N1CCOCC1`, for which the growth inhibition in assay [1] is -7.05% (inactive); in assay [2], -18.6% (inactive). Further, the viability increase in [3] was -6.19% (inactive). Further, the viability in assay [4] was 93.6% (inactive); in [12], 87% (inactive). In addition, the RAM network inhibition in assay [5] is 5.28% (inactive).
`COc1ccc(N2CCN(C(=O)c3cc4c(-c5ccc(Cl)cc5)nn(C)c4s3)CC2)cc1`: the growth inhibition in assay [1] was 2.67% (inactive); in assay [2] it was -4.22% (inactive). Moreover, the viability increase in assay [3] is -3.45% (inactive). The viability in [4] was 78.6% (inactive); in assay [12] it was 71.4% (inactive). Moreover, the RAM network inhibition in assay [5] was 3.98% (inactive).
As to `CCOc1ccc(Cn2nnc(C(=O)Nc3cc(OC)cc(OC)c3)c2N)cc1`, the figures for the growth inhibition in assay [1] and in assay [2] were -2.1% (inactive) and 0.885% (inactive), respectively. For the same molecule, the viability increase in assay [3] was -5.5% (inactive). Also, the viability in [4] is 86% (inactive); in [12], 88% (inactive). Besides, the RAM network inhibition in assay [5] was 2.46% (inactive).
